Rows were chosen to be rich in hits. Some 12% of all compounds tested hit in one or more screens of this group.
BAZ2B inh – inhibitors of human BAZ2B bromodomain; AlphaScreen BAZ2B-H3K14Ac peptide displacement; Potency, µM (top dose mostly 114 µM), for inactives: at the highest dose activity change, negative = inhibition, most hits filed as inhibitors; 360,000 tested, 4.4% active; AID 504333; note: % is set by controls: 0 for no effect and ±100 for the full control effect; nearly all actives have a fitted effect of over 60% in size
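Complex of BAZ2B and biotin-H3K14Ac (50 nM apiece) forms over 30 min at RT, then faces library compounds up to 110 uM for another 30 min; AlphaScreen beads added, 20 min dark incubation, luminescence read.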
Sfp inh – inhibitors of Bacillus subtilis Sfp phosphopantetheinyl transferase; Q9F4F7; Biochemical Sfp PPTase activity, qHTS; Potency, µM, without a hit: largest response in the series, negative = inhibition, hits mostly inhibitors; 310,000 tested, 3.5% active;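 note: the enzyme is Sfp with the accession as filed and its product quenches rhodamine fluorescence; 0% = enzyme reaction without inhibitor and -100% = no enzyme wells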
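Sfp 15 nM + cpd, 15 min RT; start w/ rhodamine-CoA 5 uM, BHQ-2-YbbR 12.5 uM (final); 50 mM Hepes pH 7.6, 10 mM MgCl2, 0.01% NP-40, 0.01% BSA; read 525/598 nm at 0 and 30 min.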
G9a block – G9a (human) methyltransferase inhibition. 350,000 tested, 8.8% active. Q96KQ7. Potency, µM (titrated, usually from 102 µM), without a hit: top-dose activity, negative = inhibition, hits mostly inhibitors. G9a H3K9 monomethylation, AlphaScreen, 2 h; note: % is set by controls: 0 for no effect and ±100 for the full control effect; nearly all actives have a fitted effect of over 75% in size
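AlphaScreen read-out: biotin-H3K9 peptide (500 nM) methylation by 20 nM enzyme with 20 uM SAM, 2 h at room temperature after 15 min compound preincubation; anti-monomethyl H3K9 antibody plus donor/acceptor beads, 10 min dark.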
HP1b binding inh – HP1-beta chromodomain-methylated histone interaction inhibition | 390,000 tested, 0.56% active | Potency, µM (doses to about 114 µM), for inactives: top-dose activity change, negative = inhibition, actives largely listed as inhibitors | AID 540317 | AlphaScreen HP1-beta / biotin-H3K9me3 peptide binding | P83916; note: nearly all actives have a fitted effect of over 70% in size
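HP1-beta protein (50 nM final) preincubated 30 min at room temperature with biotinylated H3(1-18)K9me3 peptide (50 nM) in PBS pH 7.4, 0.01% Tween-20, then compound added for 30 min. AlphaScreen streptavidin donor/nickel chelate acceptor beads (10 ug/mL final), 30 min dark, luminescence read.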
L3MBTL1 inh – L3MBTL1 (human) inhibition; Q9Y468; Potency, µM (doses to about 57.1 µM), without a hit: at the highest dose activity, negative = inhibition, most hits filed as inhibitors; AID 485360; 230,000 tested, 0.66% active; AlphaScreen L3MBTL1–H3K9me1 peptide binding; note: % is set by controls: 0 for no effect and ±100 for the full control effect; nearly all actives have a fitted effect of over 60% in size
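AlphaScreen proximity signal between nickel-chelate acceptor and streptavidin donor beads (final 10 ug/mL) reports binding of 50 nM L3MBTL1 to 75 nM biotin-H3 K9me1 peptide; complex incubated with compounds 30 min at room temperature; cefsulodin titration as control.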
JMJD2A Tudor inh – blocks the human JMJD2A Tudor domain; O75164; AlphaScreen JMJD2A-Tudor / H3K4me3 peptide binding; Potency, µM (series often up to 114 µM), without a hit: at the highest dose activity change, negative = inhibition, usual class: inhibitors; 390,000 tested, 4.4% active; AID 504339; note: % is set by controls: 0 for no effect and ±100 for the full control effect; nearly all actives have a fitted effect of over 50% in size
Starred values were filed as active, the others as inactive; ? = inconclusive; . = no result shown; [ ] = remark or other dose. Calls come from the whole dose curve; as a rule, active = well fitted curve in the direction sought with a large enough effect; inconclusive = small, poorly fitted or top-dose-only effect, or another doubt; inactive = no such curve, though single readings can be large; an effect the other way counts as inactive or inconclusive. Potency is the fitted concentration of half-maximal effect.

SMILES | BAZ2B inh | Sfp inh | G9a block | HP1b binding inh | L3MBTL1 inh | JMJD2A Tudor inh
CCCOC(=O)Nc1nc2ccccc2o1 | 79µM* | 9% | 50µM* | 10% | -2% | ?
CCn1c2ccccc2c2cc(NC(=O)CNCC3CCCO3)ccc21 (configuration not stated) | 50µM* | -32% | 13µM* | ? | -12% | -27%[11.4 µM]
O=C(Cc1ccc(Cl)cc1)Nc1ccc(N2CCN(C(=O)c3ccco3)CC2)cc1 | -31% | -3% | 7.9µM* | -15% | 33%[11.4 µM] | 25%[11.4 µM]
CC(C)(C)c1ccc(C(=O)/C(C#N)=C/c2cccs2)cc1 | 50µM* | 11% | ? | ? | -10% | ?
CC(C)[C@@H](N)C(=O)O | . | -20% | -1%[59 µM] | . | . | .
COc1ccc(CNC(=O)CCc2c(C)nc3c(c2C)c(=O)n(C)c(=O)n3C)cc1 | -8% | . | -30%[59 µM] | 26% | . | -16%
C=CCNCCOCCOc1ccc(C)cc1[N+](=O)[O-] | ? | -8% | 22µM* | -20% | 2% | 3.2µM*
CCc1ccc2occ(CC(=O)N(Cc3ccc(N(C)C)cc3)C3CCS(=O)(=O)C3)c2c1 (configuration not stated) | 20µM* | . | 13µM* | ? | . | 40µM*
COc1ccc(/C=N/N2CCOCC2)cc1O | 0% | 19% | -17%[59 µM] | 34% | 9% | 0%
CCCCC(=O)NNC(=S)NCc1ccccc1 | -15% | 27% | 22%[12.7 µM] | 35% | 3% | -16%
CCCCn1c(=O)nc2n(-c3ccc(Br)cc3)c3ccccc3cc-2c1=O | 2% | . | 8%[59 µM] | 4% | . | 2%
CN(C)/[N+]([O-])=N/Oc1cc(ON=[N+]([O-])N2CCN(c3ncccn3)CC2)c([N+](=O)[O-])cc1[N+](=O)[O-] | . | 50µM* | . | 53% | . | -19%
COc1c(C)cc(NC(=O)c2ccc3c(c2)NC(=O)CO3)cc1C | -14% | 11% | -2% | 16% | 5% | -18%
Cc1nc(=S)n(-c2ccccc2)[nH]1 | 6% | ? | 14µM* | 43% | 16% | 7.1µM*
O=C(COC(=O)/C=C/c1cccs1)Nc1nc(-c2ccccc2)cs1 | 5% | 5% | 1.1µM* | 58% | 5% | -9%
COc1cccc(NC(=O)CCc2c(C)nc3c4cccnc4nn3c2C)c1 | -3% | . | 14%[59 µM] | 49% | . | -18%
COc1ccc(CNc2ncnc3ccc(-c4cccc(NS(C)(=O)=O)c4)cc23)c(OC)c1 | . | 3% | -37%[0.501 µM] | . | . | .
CCCOc1cccc(-c2nn(-c3ccccc3)cc2/C=C(\C#N)C(=O)NCCCn2ccnc2)c1 | ? | -20% | -9%[59 µM] | ? | -18% | 45µM*
CSCCC(NS(=O)(=O)c1ccc2c(c1)oc(=O)n2C)C(=O)NCCc1ccc(C)cc1 (configuration not stated) | 10% | . | 6%[59 µM] | 0% | . | -4%
O=C(CN1CCOCC1)Nc1nc2ccc([N+](=O)[O-])cc2s1 | -27% | -3% | -46% | 30% | -3% | 10µM*
CCOC(=O)c1c(NC(=O)c2c(C(=O)O)cccc2[N+](=O)[O-])sc2c1CCCC2 | -24% | 18µM* | 8.9µM* | ? | . | ?
Cn1cc(C(c2ccccc2OCC(=O)O)c2cn(C)c3ccccc23)c2ccccc21 | 50µM* | -3% | -14% | ? | -3% | 14µM*
CCCCNC(=S)Nc1ccc(C(F)(F)F)cc1 | 8% | -1% | 44% | 57% | 5% | 20%
COc1ccc([N+](=O)[O-])cc1NC(=S)Nc1ccccc1 | -9% | ? | ? | 9% | . | -22%
CCOc1cc(/C=N/NC(=O)c2cc(C3CC3)[nH]n2)ccc1O | -27% | 14% | 45µM* | -1% | 0% | 50µM*
SMILES | BAZ2B inh | Sfp inh | G9a block | HP1b binding inh | L3MBTL1 inh | JMJD2A Tudor inh
CCCc1nnc(NC(=O)CN2CCN(C)CC2)s1 | 79µM* | -19% | ? | 35% | . | -20%
O=C(CCC1N=C2c3ccccc3N=C(SCC(=O)Nc3ccccc3F)N2C1=O)NCc1ccco1 (configuration not stated) | -15% | . | 10%[59 µM] | 19% | . | -15%
CCN(CCCNC(=O)CN1C(=O)COc2ccccc21)c1cccc(C)c1 | ? | 2% | 22µM* | -24% | . | ?
O=C(O)C1CC=CCC1C(=O)Nc1cccc([N+](=O)[O-])c1 (configuration not stated) | 89µM* | 20% | ? | 30% | 8% | -10%
O=C(O)c1ccc(N/N=C/c2c[nH]c3ccccc23)cc1 | ? | -13% | ? | 21% | . | -18%
COc1ccc(C2/C(=C(\O)c3ccc(OC)c(Cl)c3)C(=O)C(=O)N2CCN(C)C)cc1 (configuration not stated) | -4% | 1% | 79µM* | 30% | 3% | -3%
Clc1ccc(-c2nc3sccn3c2/C=N/OCc2ccc(Cl)c(Cl)c2)cc1 | . | -12% | 26%[59 µM] | . | . | .
Cc1cc(C)cc(Oc2ccc(N)cc2)c1 | ? | 4% | -51%[59 µM] | -25% | 21%[11.4 µM] | ?
Cc1ncc(CO)c2c1OC(C)(C)OC2 | 10% | 4% | -2% | 20% | 2% | -13%
COc1ccc(-c2ccc(-c3nc4c(c(=O)[nH]c(=O)n4Cc4ccccc4)n3C)o2)c([N+](=O)[O-])c1 | ? | 10µM* | ? | 2% | -2% | -17%
COc1cccc(NC(=S)N2CCN(c3ccc([N+](=O)[O-])cc3)CC2)c1 | -31% | 29% | 6%[59 µM] | 7% | . | -10%
CCN(CCCNC(=O)CN1C(=O)COc2ccccc21)c1ccccc1 | -36% | 7% | ? | -2% | . | -27%
NC(N)=NS(=O)(=O)c1ccc(NC(=S)NC(=O)c2sc3ccccc3c2Cl)cc1 | -32% | 56µM* | ? | -9% | 4% | -23%
COc1ccc(N2CCN(C(=O)CNC(=O)c3ccc4ccccc4c3)CC2)cc1 | -4% | . | -7%[2.33 µM] | 47% | 1% | -8%
CC(=O)Nc1n[nH]c(S(=O)(=O)Cc2ccc(Cl)cc2Cl)n1 | ? | 0% | 45µM* | -4% | -1% | 50µM*
CC(Sc1nnc(N)s1)C(=O)Nc1ccc2c(c1)OCO2 (configuration not stated) | 12% | . | 45µM* | 34% | -3% | -27%
CCOC(=O)Cn1c(=O)oc2cc(S(=O)(=O)Nc3ccc(N(CC)CC)cc3C)ccc21 | ? | 9% | 40µM* | 0% | . | ?
CN(Cc1ccccc1)c1nc(-c2ccc(F)cc2)cc(C(F)(F)F)n1 | 312% | . | 353%[59 µM] | 295% | . | 280%
COc1ccc(C(NC(=O)C(C)C)c2ccc3cccnc3c2O)cc1 (configuration not stated) | 45µM* | 8% | . | 46% | . | -26%
O=C(NCc1cccc(Cl)c1)c1cccc(C(F)(F)F)c1 | 25% | 3% | 39% | 77% | 7% | 36%
CCCCCNC(=O)CCn1c(=O)[nH]c2ccccc2c1=O | -5% | . | 3%[59 µM] | 8% | . | -7%
CN1CCN(C(=O)/C(=C\c2ccccc2)c2ccccc2)CC1 | 1% | -1% | ? | 10% | . | -5%

Screens: PubChem BioAssay, National Center for Advancing Translational Sciences (NCATS)
